About 83,000 compounds went through this panel and 20% of them were active in at least one assay; those are over-represented in the sample as a whole.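 Results are percent growth after 48 hours of single-concentration exposure. 100 means growth as in untreated cells, lower positive values show inhibition; negative values down to -100 show cell death.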 Calls of active or inactive are those of the source. How the source made its calls: active means growth percent below 10; inactive means the rest.
What was measured:
Assay in all cases: NCI-60 one-dose screen, 48 h (100 = growth as untreated, 0 = no growth, -100 = all killed)
Conditions in all cases: 10 µM unless noted
K-562 leukemia = system: K-562 leukemia
MALME-3M melanoma = system: MALME-3M melanoma
MDA-MB-231 breast = system: MDA-MB-231 breast
RXF 393 renal = system: RXF 393 renal
SF-268 CNS = system: SF-268 CNS
SF-295 CNS = system: SF-295 CNS
SF-539 CNS = system: SF-539 CNS
UACC-257 melanoma = system: UACC-257 melanoma
M14 melanoma = system: M14 melanoma
HCT-15 colon = system: HCT-15 colon

Measured: growth

Cc1cc(C(NC(=O)CCCCCNc2cccc3c2C(=O)N(C2CCC(=O)NC2=O)C3=O)c2cccnc2)c(O)c2ncccc12 (stereo not given)
inactive: K-562 leukemia 17.8% | RXF 393 renal 17.2% | SF-268 CNS 23.6% | SF-539 CNS 21.5% | UACC-257 melanoma 26.2% | HCT-15 colon 19%
active: MALME-3M melanoma -14.3% | MDA-MB-231 breast -11.5% | SF-295 CNS 6.66% | M14 melanoma -5.27%

O=C(c1ccc(Cl)cc1)C1[C@H](c2ccc(Cl)cc2)[C@@H](c2ccccc2)NC12C(=O)Nc1ccc(Br)cc12 (stereo not given in full)
inactive: K-562 leukemia 17% | MALME-3M melanoma 62.7% | MDA-MB-231 breast 37.2% | SF-268 CNS 34.3% | SF-295 CNS 35.4% | SF-539 CNS 59.5% | UACC-257 melanoma 57.7% | M14 melanoma 27.2% | HCT-15 colon 24.6%
active: RXF 393 renal 6.62%

CN1CCN(Cc2ccc(NC(=O)c3cncc(C#Cc4cnc5[nH]ncc5c4)c3)cc2C(F)(F)F)CC1
inactive: SF-268 CNS 37.7% | SF-295 CNS 35.4% | SF-539 CNS 13% | UACC-257 melanoma 40.5% | HCT-15 colon 19.4%
active: K-562 leukemia 3.87% | MALME-3M melanoma -27.9% | MDA-MB-231 breast -23.8% | RXF 393 renal -2.95% | M14 melanoma 8.74%

CN1C(=O)N(c2ccccc2)C2N=C(N/N=C/c3ccccc3)SC21 (stereo not given)
inactive: K-562 leukemia 12% | MALME-3M melanoma 47.9% | MDA-MB-231 breast 31.9% | SF-268 CNS 55% | SF-295 CNS 30.5% | UACC-257 melanoma 64% | HCT-15 colon 30.3%
active: RXF 393 renal -2.78% | SF-539 CNS -6.36% | M14 melanoma -18.9%

C#C[C@]1(O)CC[C@H]2[C@@H]3CC=C4c5sc(Nc6ccc(Cl)cn6)nc5CC[C@]4(C)[C@H]3CC[C@@]21C
inactive: MALME-3M melanoma 58.3% | MDA-MB-231 breast 27.2% | SF-268 CNS 43.7% | M14 melanoma 50.7% | HCT-15 colon 39.7%
active: K-562 leukemia 9.48% | RXF 393 renal -53.2% | SF-295 CNS -63% | SF-539 CNS -30.8% | UACC-257 melanoma -45.2%

CCOC(=O)c1c(Nc2ccccc2)nn2c(N)c(C#N)c(-c3ccc(F)cc3)nc12
inactive: K-562 leukemia 52.3% | MALME-3M melanoma 91.8% | MDA-MB-231 breast 78.6% | RXF 393 renal 84.9% | SF-268 CNS 85.6% | SF-295 CNS 86.5% | SF-539 CNS 88.1% | UACC-257 melanoma 101% | M14 melanoma 91.2% | HCT-15 colon 69.8%

COc1cc(-c2nc3ccc(-c4nnc(SCC(=O)Nc5ccc(C(C)=O)cc5)o4)cc3[nH]2)cc(OC)c1OC
inactive: K-562 leukemia 108% | MALME-3M melanoma 97.7% | MDA-MB-231 breast 96% | RXF 393 renal 116% | SF-268 CNS 111% | SF-295 CNS 101% | SF-539 CNS 97.6% | UACC-257 melanoma 105% | M14 melanoma 105% | HCT-15 colon 103%

COc1cc(/C=C/C(=O)c2ccc(C)cc2)ccc1Oc1nc(NCCO)nc(N2CCOCC2)n1
inactive: MALME-3M melanoma 71.6% | MDA-MB-231 breast 67.7% | RXF 393 renal 82.1% | SF-268 CNS 66.1% | SF-295 CNS 79.8% | SF-539 CNS 39.5% | UACC-257 melanoma 101% | HCT-15 colon 14.5%
active: K-562 leukemia 6.48% | M14 melanoma -64.4%

COc1ccc(NC(=O)c2sc3nc(-c4cnccn4)cc(-c4cccs4)c3c2N)cc1
inactive: K-562 leukemia 54.5% | MALME-3M melanoma 86.5% | MDA-MB-231 breast 79.7% | RXF 393 renal 31.7% | SF-268 CNS 81% | SF-295 CNS 84% | UACC-257 melanoma 85.1% | M14 melanoma 81.2% | HCT-15 colon 66.5%
active: SF-539 CNS -14.2%

Cc1c(Nc2nnc(SCC(=O)Nc3sc4c(c3C#N)CCCC4)s2)c(=O)n(-c2ccccc2)n1C
inactive: K-562 leukemia 93.5% | MALME-3M melanoma 119% | MDA-MB-231 breast 98.4% | RXF 393 renal 118% | SF-268 CNS 103% | SF-295 CNS 107% | SF-539 CNS 102% | UACC-257 melanoma 116% | M14 melanoma 103% | HCT-15 colon 103%

N[C@@H](Cc1cn(-c2ccnc3ccccc23)nn1)C(=O)O
inactive: K-562 leukemia 107% | MALME-3M melanoma 95.5% | MDA-MB-231 breast 97.5% | RXF 393 renal 121% | SF-268 CNS 103% | SF-295 CNS 104% | SF-539 CNS 93% | UACC-257 melanoma 106% | M14 melanoma 108% | HCT-15 colon 114%

Cc1ccc2c(n1)C(=O)C(Cl)=C(Nc1cccc(C(C)C)c1)C2=O
active: K-562 leukemia 3.49% | UACC-257 melanoma 1.85%
inactive: MALME-3M melanoma 83.8% | MDA-MB-231 breast 45.8% | RXF 393 renal 73.1% | SF-268 CNS 80.9% | SF-295 CNS 70.1% | SF-539 CNS 80.7% | M14 melanoma 44.7% | HCT-15 colon 32.4%

Cc1nc(-c2cc3ccccc3oc2=O)ccc1C(=O)/C=C/c1ccccn1
active: K-562 leukemia 7.22% | SF-539 CNS 2.25% | HCT-15 colon -33.3%
inactive: MALME-3M melanoma 88.3% | MDA-MB-231 breast 12.8% | RXF 393 renal 32.3% | SF-268 CNS 78.5% | SF-295 CNS 71.1% | UACC-257 melanoma 101% | M14 melanoma 80.2%

COc1cc(-c2ccc3ncnc(NC(C)c4ccccc4)c3c2)cnc1OC (stereo not given)
inactive: K-562 leukemia 76.3% | MALME-3M melanoma 56.3% | MDA-MB-231 breast 36.1% | RXF 393 renal 26% | SF-268 CNS 44.9% | SF-295 CNS 37.1% | SF-539 CNS 47.2% | UACC-257 melanoma 78.8% | M14 melanoma 68% | HCT-15 colon 52.9%

C/C(=N/NC(N)=S)c1ccc(Nc2nc(SCC(C)C)nc(-c3ccc(F)cc3)c2C#N)cc1
active: K-562 leukemia 4.78% | RXF 393 renal -45.4% | SF-295 CNS -69.8% | SF-539 CNS -58.6%
inactive: MALME-3M melanoma 24.9% | MDA-MB-231 breast 15% | SF-268 CNS 25.3% | UACC-257 melanoma 63.3% | M14 melanoma 28.3% | HCT-15 colon 25.2%

Clc1ccc2c(NCCCn3ccnc3)c3oc4ccc(Cl)cc4c3nc2c1
inactive: K-562 leukemia 66.2% | MALME-3M melanoma 96.5% | MDA-MB-231 breast 58.8% | RXF 393 renal 55.4% | SF-268 CNS 91.1% | SF-295 CNS 86.4% | SF-539 CNS 84% | UACC-257 melanoma 97.9% | M14 melanoma 105% | HCT-15 colon 51.9%

Cc1ccc(CNS(=O)(=O)/N=C2\NC(=O)NC2=C(Cl)Cl)cc1
inactive: K-562 leukemia 27.7% | MALME-3M melanoma 94.7% | MDA-MB-231 breast 40.3% | RXF 393 renal 96.9% | SF-268 CNS 61.8% | UACC-257 melanoma 60.2% | M14 melanoma 87.2% | HCT-15 colon 95.3%
active: SF-295 CNS 4.1% | SF-539 CNS 1.74%

CCN1C(=S)N(c2ccccc2)C2NC(=O)N(/N=C/C=C/c3ccccc3OC)C21 (stereo not given)
inactive: K-562 leukemia 59.2% | MALME-3M melanoma 87.2% | MDA-MB-231 breast 71.9% | RXF 393 renal 92.4% | SF-268 CNS 93.9% | SF-295 CNS 87.9% | SF-539 CNS 86.3% | UACC-257 melanoma 102% | M14 melanoma 92.6% | HCT-15 colon 67.6%

Clc1ccc2c(NCCCn3ccnc3)c3oc4ccccc4c3nc2c1
inactive: MALME-3M melanoma 43.2% | MDA-MB-231 breast 36.7% | RXF 393 renal 32.3% | SF-268 CNS 45.3% | SF-295 CNS 26.3% | SF-539 CNS 27.4% | UACC-257 melanoma 80.7% | M14 melanoma 61.7% | HCT-15 colon 13.7%
active: K-562 leukemia 8.56%

N#Cc1c(-c2ccc(F)cc2)nc2c(C#N)c(Nc3ccccc3)nn2c1N
inactive: K-562 leukemia 99.5% | MALME-3M melanoma 113% | MDA-MB-231 breast 109% | RXF 393 renal 110% | SF-268 CNS 95.3% | SF-295 CNS 99.3% | SF-539 CNS 97.3% | UACC-257 melanoma 106% | M14 melanoma 109% | HCT-15 colon 98.7%

NS(=O)(=O)c1ccc(Nc2nc(Nc3ccccc3)nc(-n3nc(-c4ccccc4)cc3-c3ccccc3)n2)cc1
inactive: K-562 leukemia 11.5% | MALME-3M melanoma 60% | MDA-MB-231 breast 37% | RXF 393 renal 22.8% | SF-268 CNS 37.8% | SF-295 CNS 34.3% | SF-539 CNS 37.2% | UACC-257 melanoma 59.6% | M14 melanoma 26.5% | HCT-15 colon 18.3%

C=CCn1c(SCC(=O)c2ccccc2)nnc1-c1c[nH]c2ccccc12
inactive: K-562 leukemia 92.6% | MALME-3M melanoma 86.6% | MDA-MB-231 breast 88.8% | RXF 393 renal 102% | SF-268 CNS 102% | SF-295 CNS 96.2% | SF-539 CNS 97.3% | UACC-257 melanoma 97.9% | M14 melanoma 97.7% | HCT-15 colon 96%

COC(=O)C1CCCN(S(=O)(=O)/N=C2\NC(=O)NC2=C(Cl)Cl)C1 (stereo not given)
inactive: K-562 leukemia 10.9% | MALME-3M melanoma 104% | MDA-MB-231 breast 102% | RXF 393 renal 121% | SF-268 CNS 106% | SF-295 CNS 104% | SF-539 CNS 105% | UACC-257 melanoma 106% | M14 melanoma 99.3% | HCT-15 colon 80.7%

Cc1[nH]nc2ncc(C#Cc3cncc(C(=O)Nc4ccc(CN5CCN(C)CC5)c(C(F)(F)F)c4)c3)cc12
active: K-562 leukemia 7.53% | MALME-3M melanoma -28.5% | MDA-MB-231 breast -39.2% | RXF 393 renal -12.8% | SF-539 CNS -3.8% | M14 melanoma -17.1%
inactive: SF-268 CNS 21.2% | SF-295 CNS 34.2% | UACC-257 melanoma 14.7% | HCT-15 colon 12.5%

O=C1NC(=C(Cl)Cl)/C(=N/S(=O)(=O)N2CCCCC2CC2(C(F)(F)F)N=N2)N1 (stereo not given)
active: K-562 leukemia 2.72% | MALME-3M melanoma -71% | MDA-MB-231 breast -21.4% | RXF 393 renal -28.8% | SF-539 CNS -22% | HCT-15 colon -67.3%
inactive: SF-268 CNS 49.3% | SF-295 CNS 99.3% | UACC-257 melanoma 82.6% | M14 melanoma 24.4%

Cn1cc(-c2cc(N)n3nc(-c4cn(C)c5ccc(Br)cc45)cc3n2)c2cc(Br)ccc21
active: K-562 leukemia 5.07%
inactive: MALME-3M melanoma 102% | MDA-MB-231 breast 63.3% | RXF 393 renal 147% | SF-268 CNS 82.5% | SF-295 CNS 105% | SF-539 CNS 85.2% | UACC-257 melanoma 109% | M14 melanoma 65.5% | HCT-15 colon 41.7%

From PubChem BioAssay (NCI)
